# This is one part of a sample in which hits are shown more often than they occur.
# mHTT CaM bind = mutant huntingtin-calmodulin interaction inhibitors – biochemical, AlphaScreen, primary screen. P42858. AID 1671202, 2021. AlphaScreen His-mHTT/GST-CaM binding, luminescence. hit rate 3.6% among 190,000. inhibition, % at 15 µM
# Pf apPOL block = Pf-apPOL inhibitors, biochemical, fluorescence; Plasmodium falciparum apicoplast DNA polymerase (apPOL); Recombinant Pf-apPOL, molecular beacon fluorescence, 1.5 h; inhibition, % at 10 µM; hit rate 0.25% among 210,000
# Hits are given with their value; - = inactive; . = no result shown; + = active, no number. No stated cut-off is given here; in the data, active means inhibition above about 50%; inactive means the rest.
SMILES,mHTT CaM bind,Pf apPOL block
CCc1nc2c(c(=O)n1CC(=O)N(CC)c1cccc(C)c1)CN(Cc1ccccc1)CC2,-,-
Cc1cccc(CNC(=O)c2nn(C)c3c2CN(C(=O)Cc2cccs2)CC3)c1,68.8,-
CCCC1=C/C(=C\c2ccc(-c3ccccc3)o2)C(=O)O1,50,-
CC(C)(C)C(=O)N1CCCC(COc2cccc(C(=O)N3CCCCC3)c2)C1 (stereo not given),-,-
Cc1cc(Br)ccc1NS(=O)(=O)c1ccc2nc(-c3ccccc3)[nH]c2c1,-,-
Cc1ccc(C2CC(C(F)(F)F)n3nc(C(=O)NCc4ccccc4)cc3N2)cc1 (stereo not given),-,-
CC1(C)C2CCC1(C)C(OCC(O)CN1CCN(Cc3ccccc3)CC1)C2 (stereo not given),-,-
CN(C)c1ccc(C(CNC(=O)c2cccc([N+](=O)[O-])c2)N2CCOCC2)cc1 (stereo not given),-,-
Oc1c(Cl)cc(Cl)cc1C=NNC(=S)NCC1CCCO1 (stereo not given),.,70
COc1ccc(-n2nc(C(=O)Nc3ccc(F)cc3)c3ccccc3c2=O)c(OC)c1,-,-
O=C(NCc1ccccn1)c1ccc2c(c1)OCO2,100.2,-
CSc1nnc2c(n1)OC(c1cccc(Br)c1)N(C(C)=O)c1ccccc1-2 (stereo not given),-,-
Cc1ccc(Nc2c([N+](=O)[O-])cc([N+](=O)[O-])c3cccnc23)cc1,51,-
CSc1nc2c(c(Nc3ccc(N(C)C)cc3)n1)CCC2,57,-
CCCC1=NN(c2ccccc2)C(=O)/C1=C/c1cc(OC)c(OC)cc1Cl,-,-
COc1ccccc1CNc1nc(-c2ccccc2F)nc2ccccc12,-,-
CCCCC(=O)Oc1cc(C)[nH]c(=O)c1[N+](=O)[O-],-,-
CCc1cccc(Nc2c(-c3nc(C)no3)cnc3nc(C)ccc23)c1,68,-
CNC(=O)c1cc(-c2ccc(OC)cc2)n(C)c1C,-,-
O=C(Nc1cccc(Cl)c1)c1ccc(NCc2ccco2)c([N+](=O)[O-])c1,-,-
COc1cc(OC)c2c(-c3ccccc3)cc(=O)oc2c1C(CC(=O)N1CCCC1)c1ccc(N(C)C)cc1 (stereo not given),90,-
Cc1ccccc1C(=O)Nc1cccc(N=Cc2cc([N+](=O)[O-])cc([N+](=O)[O-])c2O)c1,-,-
Cc1ccn2c(-c3csc(Nc4ncccn4)n3)c(C)nc2c1,-,-
CCN1CCN(c2ncc3c(n2)CCN(Cc2cc(Br)cs2)C3)CC1,-,-
Cc1cc(C(=O)Nc2onc3c2CSC3)no1,-,-
SMILES,mHTT CaM bind,Pf apPOL block
O=C(NCCc1ccco1)C1CCN(Cc2cc3ccccc3n2Cc2ccccc2)CC1,57.5,-
S=c1[nH]nc(-c2cc(-c3ccccc3)n[nH]2)n1/N=C/C=C/c1ccco1,+,.
COCOCCn1cc(CN2CCS(=O)(=O)N(Cc3ccc(-c4ccc(C)cc4)cc3)C(CC(C)C)C2=O)nn1 (stereo not given),-,-
O=C(NCc1ccco1)N1CCCC1c1nc(-c2ccc(F)cc2F)no1 (stereo not given),-,-
Cc1ccc(C2C(C#N)=C(N)Oc3n[nH]c(-c4ccccc4)c32)s1 (stereo not given),-,-
O=C(c1ccnc(N2CCCCC2)n1)N1CCN(c2cccc(Cl)c2)CC1,56,-
O=C1OC(c2cccc(F)c2)=N/C1=C\c1cccs1,-,-
CC(=O)N1CCC2(CC1)SCC(=O)N2c1ccc(F)cc1,-,-
Cc1ccc2nsnc2c1NC(=O)c1ccccc1Cl,-,-
COc1ccc(-c2nc3ccccc3[nH]2)cc1,-,-
Cc1[nH]n(-c2nc(-c3cccc([N+](=O)[O-])c3)cs2)c(=O)c1C(c1ccccc1)C(C#N)C(N)=O (stereo not given),-,-
Cn1nc(C(=O)NCc2ccc3c(c2)OCO3)c2c1CCN(C(=O)C1CCCCC1)C2,72.0,-
COc1ccccc1C1=NN(C(=O)CN2CCCC2)C(c2ccc(C)cc2)C1 (stereo not given),-,-
Cc1ccc2c(c1)c1c(n2CC(O)Cn2nc(C)cc2C)CCCC1 (stereo not given),-,-
COc1ccc(OC)c(CNS(=O)(=O)c2ccc3[nH]c4c(c3c2)CCCCC4)c1,85,-
COc1ccccc1CC(=O)Nc1cc(C)ccn1,-,-
c1ccc(N=c2scc(-c3ccccc3)n2CCN2CCOCC2)cc1,-,-
Cc1ccc(C2CC(C(F)(F)F)n3nc(C(=O)N(C)CCC#N)cc3N2)cc1 (stereo not given),-,-
O=C(NC1CC2CC1N(S(=O)(=O)c1ccc3c(c1)OCCO3)C2)c1ccccc1 (stereo not given),-,-
CC(C)CC1C(=O)N(Cc2cn(Cc3ccco3)nn2)CCS(=O)(=O)N1Cc1ccc(-c2ccc(Cl)cc2)cc1 (stereo not given),-,-
CCN(CC)S(=O)(=O)c1ccc(-c2csc(=Nc3ccc(F)cc3)n2CCCO)cc1,51,-
COC(=O)c1ccc(-c2csc(NC(=O)Nc3ccc4c(c3)OCO4)n2)cc1,-,-
O=C1CN(C(=O)c2ccccc2F)C(c2ccccc2)c2cc(Br)ccc2N1 (stereo not given),-,-
Brc1ccc(CNc2ccc3c(c2)ncn3-c2ccccc2)cc1,95,-
O=C(Nc1ccccc1Br)N1CCn2cccc2C1Cc1ccccc1 (stereo not given),52,-
CC1CCN(S(=O)(=O)N2CCCC(C(=O)NC(C)C)C2)CC1 (stereo not given),-,95
CCCN1CCCc2cc(CCNC(=O)COCC)ccc21,59,-
O=C(Nc1nnc2ccccn12)c1ccccc1Br,100.3,-
